Tau fil binding: binders of human tau filaments; P10636; recombinant tau filaments, thioflavin S fluorescence, 15 h; filaments grown with octadecylsulfate alongside compound; Potency, µM (doses to about 57.1 µM), inactives show at the highest dose activity change, negative = inhibition; 71,000 compounds, 2% hits; AID 596;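 also: % is scaled to controls: 0 for no effect and ±100 for the full control effect; actives lower thioflavin S fluorescence by blocking filaments or displacing dye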
Target sequence (P10636 whole entry, looked up): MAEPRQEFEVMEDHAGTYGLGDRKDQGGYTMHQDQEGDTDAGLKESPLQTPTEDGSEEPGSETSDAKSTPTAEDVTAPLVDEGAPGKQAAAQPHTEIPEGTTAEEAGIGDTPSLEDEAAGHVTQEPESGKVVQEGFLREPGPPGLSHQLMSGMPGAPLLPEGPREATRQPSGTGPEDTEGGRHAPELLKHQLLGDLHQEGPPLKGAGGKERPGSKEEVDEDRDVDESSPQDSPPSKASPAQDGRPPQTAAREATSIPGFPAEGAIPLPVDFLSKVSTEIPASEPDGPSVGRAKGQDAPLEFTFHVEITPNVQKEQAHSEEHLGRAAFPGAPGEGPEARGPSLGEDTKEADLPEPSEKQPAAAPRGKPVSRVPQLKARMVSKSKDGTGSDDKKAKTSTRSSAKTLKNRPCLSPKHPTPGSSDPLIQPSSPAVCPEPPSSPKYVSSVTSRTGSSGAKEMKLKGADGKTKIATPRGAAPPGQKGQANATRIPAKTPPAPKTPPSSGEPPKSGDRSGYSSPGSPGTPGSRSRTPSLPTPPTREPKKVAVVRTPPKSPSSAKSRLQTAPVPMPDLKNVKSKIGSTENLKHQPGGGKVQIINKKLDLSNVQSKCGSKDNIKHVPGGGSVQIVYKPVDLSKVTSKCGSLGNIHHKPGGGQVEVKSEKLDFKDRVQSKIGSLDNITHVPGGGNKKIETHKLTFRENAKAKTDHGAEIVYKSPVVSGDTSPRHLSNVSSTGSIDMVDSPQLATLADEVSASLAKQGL
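Thioflavine S fluorescence (ex 450, em 510 nm) reports filaments formed from 1 uM human tau plus 30 uM ODS over 15 h at 37 C (10 mM HEPES pH 7.4, 100 mM NaCl, 5 mM DTT); compounds displacing dye or blocking filaments lower signal.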
Hsp90 Hop PPI: changes Hsp90-Hop TPR2A binding signal, up or down | AlphaScreen TPR2A-His6 binding biotin-Hsp90 C-terminal peptide | Potency, µM (doses to about 57 µM), for the others: at the highest dose activity change, negative = inhibition | 71,000 compounds, 0.44% hits | AID 595; active = well fitted curve in either direction with a large enough effect; inconclusive = small, poorly fitted or top-dose-only effect, or another doubt; also: % is scaled to controls: 0 for no effect and ±100 for the full control effect
DNA Pol III inh: inhibitors of bacterial DNA polymerase III holoenzyme; reconstituted DNA polymerase III holoenzyme replication, biochemical; Potency, µM (top dose mostly 57.1 µM), without a hit: at the top dose activity change, negative = inhibition; 71,000 compounds, 0.25% hits; also: % is scaled to controls: 0 for no effect and ±100 for the full control effect
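Reconstituted *E. coli* holoenzyme (0.35 nM Pol III, 1 nM beta, 154 nM SSB, 2 nM primase) was preincubated with compound for 15 min at RT. Synthesis on 1.4 nM ssM13Gori ran 35 min, then was stopped with PicoGreen/EDTA and read as dsDNA fluorescence.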
HEK293 cAMP ctrl: counter-screen for TSHR agonists: cAMP increase in parental HEK293; parental HEK293 CNG cAMP sensor, membrane potential fluorescence; Potency, µM (titrated, usually from 57.1 µM), for the others: at the highest dose activation, usual class: activators; 73,000 compounds, 2.5% hits; also: % of control where 0% means no effect; nearly all actives have a fitted effect of over 55% in size
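Counterscreen for endogenous-receptor signalling: CNG-channel HEK 293 cells report cAMP rise by membrane depolarization. After 60 min dye equilibration with 100 uM RO 20-1724, compounds incubated 30 min before bottom-read fluorescence at 590 nm.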
TSHR agonist: activates the human thyroid stimulating hormone receptor; P16473; AID 926; HEK293-CNG-TSHR cells (CNG channel as cAMP sensor), membrane potential dye, cAMP; 73,000 compounds, 0.48% hits; Potency, µM (top dose mostly 57.1 µM), inactives show at the highest dose activation, hits mostly activators; active = well fitted activation curve with a large enough effect in the main read-out, with a control signal flat, not every such curve was filed as active; inconclusive = small, poorly fitted or top-dose-only effect, or a change in a side signal; inactive = no such curve, though single readings can be large or run the other way; % of control where 0% means no effect;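 also: the control signal comes from parental cells without the receptor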
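cAMP rise detected as CNG-channel membrane depolarization by fluorescent dye (emission 590 nm), 30 min after compound, following 60 min dye loading containing 100 uM RO 20-1724 at room temperature. Cells: TSHR/CNG HEK 293, with parental CNG HEK 293 as control.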
Starred values were filed as active, the others as inactive; i = inactive; u = inconclusive; x = not tested or not shown; ! = not confirmed by another sample; [ ] = dose if it differs, or a comment. An excerpt weighted towards active compounds, which were near 5.1% of everything screened. Unless noted, calls follow the shape of the dose curve; as a rule, active = well fitted curve in the direction sought with a large enough effect; inconclusive = small, poorly fitted or top-dose-only effect, or another doubt; inactive = no such curve, though single readings can be large; an effect the other way counts as inactive or inconclusive. Potency is read from the fitted curve at half-maximal effect.

SMILES | Tau fil binding | Hsp90 Hop PPI | DNA Pol III inh | HEK293 cAMP ctrl | TSHR agonist
Cc1cc(C)c(C(=O)CSc2nnc(-c3ccccc3Br)o2)cc1C | i | 1% | 1% | 16µM* | u
CC(C)C(c1nnnn1C(C)(C)C)N1CCN(c2cccc(Cl)c2)CC1 (stereo not drawn) | -13% | -7% | u | 19% | 6%
Cc1ccc(Cl)cc1N1CCN(C(=O)CCS(=O)(=O)c2cccc3nonc23)CC1 | 13µM* | -3% | -1% | -33% | u
O=C(O)CCSCc1ccccc1 | -5%[11.4 µM] | 4%[11 µM] | 2%[11.4 µM] | 2%[11.4 µM] | -2%[11.4 µM]
COc1ccc(N2CCC(CNC(=O)Nc3ccc(C)c(C)c3)C2)cc1 (stereo not drawn) | u | -26% | -5% | 0% | -20%
O=C(Nc1cccc(Br)c1)c1cc2ccccc2o1 | 154% | 28% | -6% | 25µM* | u
c1ccc(Cn2nnnc2C(c2cccs2)N2CCCCCC2)cc1 (stereo not drawn) | -2% | u | -3% | 25µM* | u
O=C(NC1CCN(Cc2ccccc2)CC1)c1ccc(-n2c(=O)c(=O)[nH]c3ccccc32)cc1 | x | x | x | -19% | u
COc1cccc(NC(=O)c2ccncc2)c1 | -25% | -1% | -2% | 17% | 3%
CN(C)CCCSc1ccccc1NC(=O)/C=C\c1ccccc1 | u | 1% | -4% | 23% | 20%
COC(=O)Nc1ccc2[nH]cc(CCNC(C)=O)c2c1 | -26% | -10% | -3% | 10% | -1%
CCN1CCN(c2nc(SC)nc3sc4c(c23)CC(C)(C)OC4)CC1 | -1% | -9% | -7% | 2% | 19%
Cc1onc(-c2ccccc2)c1C(=O)Nc1ccc2c(c1)OCO2 | 16µM* | -2% | -7% | 2% | 10%
COc1cccc(C2=CC(c3ccc(C)cc3)n3ncnc3N2)c1 (stereo not drawn) | i | 4% | 4% | 16µM* | u
CC(=O)NC(CC(C)C)C(=O)NC(Cc1ccccc1)C(N)=O (stereo not drawn) | 0% | 1% | -2% | -5% | -2%
CCC(=O)[C@@]1(C)[C@H](C)C[C@@H]2[C@@H]3CCC4=CC(=O)C=C[C@@]4(C)[C@H]3[C@H](O)C[C@]21C | 1%[25.6 µM] | -2%[26 µM] | -5%[25.6 µM] | 1%[25.6 µM] | -13%[25.6 µM]
c1ccc(C2=NN[C@@H]3c4ccccc4-c4ccccc4N3C2)cc1 | 4µM* | -7%[11 µM] | -15%[11.4 µM] | 5%[11.4 µM] | -1%[11.4 µM]
N#Cc1nc(N2CCCCC2)nc(N2CCOCC2)n1 | 2.5µM* | 0% | 3% | 15% | 32%
CN1CCN(c2ccc(NC(=O)COc3ccccc3Cl)cc2)CC1 | 16µM* | -7% | 5% | -4% | -18%
Clc1ccccc1-c1ccc2ncnc(NC3CCNCC3)c2c1 | 13% | -7% | -6% | 9% | 11%
CCN1CCN(Cc2nc3c(c(=O)n(C)c(=O)n3C)n2Cc2ccc(Cl)cc2Cl)CC1 | -18% | -28% | -7% | 21% | 16%
c1ccc(-c2nnn(CCN3CCCCC3)n2)cc1 | 1%[11.4 µM] | -3%[11 µM] | -5%[11.4 µM] | 9%[11.4 µM] | 1%[11.4 µM]
OC12CCCCC1C(c1ccc3c(c1)OCO3)N(Cc1ccc(F)cc1)CC2 (stereo not drawn) | u | -8% | 1% | u | u
N#Cc1cc2ccccc2nc1SCc1cccnc1 | 6% | 7% | -13% | u | u
CC(=O)N[C@@H]1CONC1=O | 4%[11.4 µM] | -3%[11 µM] | -11%[11.4 µM] | 2%[11.4 µM] | 2%[11.4 µM]
SMILES | Tau fil binding | Hsp90 Hop PPI | DNA Pol III inh | HEK293 cAMP ctrl | TSHR agonist
COc1ccc(OC)c(NS(=O)(=O)Cc2ccccc2)c1 | 16µM* | -24% | -6% | 5% | 2%
CC(C)C(=O)Nc1ccc(NC(=O)c2cc3ccccc3o2)cc1 | 73% | -11% | 0% | 7% | 5%
Cc1ccc(Cl)cc1N1CCN(Cc2nnnn2C2CCCCC2)CC1 | 2% | 7% | -3% | 13µM* | u
Cc1c(C)c(C)c(CC2(C)CSC2)c(CC2(C)CSC2)c1C | 14%[11.4 µM] | -3%[11 µM] | 0%[11.4 µM] | -2%[11.4 µM] | 1%[11.4 µM]
Cc1cc(C)nc(NC(=O)c2c(-c3c(Cl)cccc3Cl)noc2C)n1 | 5% | -2% | -13% | 2% | -2%
c1ccc(-c2nnn(C34CC5CC(CC(C5)C3)C4)n2)cc1 | -15% | u | 6% | 19% | 32µM*
CSc1ccc2c(c1)N(CC[C@H]1CCCCN1C)c1ccccc1S2 | 4µM*! | -10%[26 µM] | -3%[25.6 µM] | -6%[25.6 µM] | -19%[25.6 µM]
C=CCOC(=O)C(C(C)=O)C(NC(=O)OC)c1cccs1 (stereo not drawn) | x | x | x | 5%[11.4 µM] | 1%[11.4 µM]
COc1cccc(-c2nc(NC3CCNCC3)c3ccccc3n2)c1 | -10% | 3% | 32µM* | -33% | u
CC(=O)N1[C@H](Cc2ccccc2)C=C[C@]1(C)C(=O)NCCN1CCOCC1 | 22% | 2% | 0% | 6% | -3%
CC(=O)Nc1ccc2c(c1)/C(=C/c1ccc([N+](C)(C)C)cc1)c1ccccc1-2 | 3.2µM* | -5%[11 µM] | -14%[11.4 µM] | -2%[11.4 µM] | -4%[11.4 µM]
CCCCCCc1ccc(-c2ccc(C#N)cc2)cc1 | 6% | 26% | -3% | u | u
Cc1nc2sc3c(c2c2nc(-c4ccco4)nn12)CCCC3 | -11% | -2% | -3% | 32µM* | u
COCCNc1nc(C)nc2c1nc(-c1ccccc1)n2C1CCN(Cc2ccccc2)C1 (stereo not drawn) | 12% | -5% | -2% | u | u
Cc1cc(C)n(-c2nc(C)nc(N)n2)n1 | 1% | 0% | -3% | -4% | -2%
CC(C)NC[C@@H](O)COc1ccc(COCCOC(C)C)cc1 | u | -3% | 3% | 10% | 4%

Screening data deposited in PubChem BioAssay by National Center for Advancing Translational Sciences (NCATS).
